PubChem BioAssay AID1903 (Southern Research Specialized Biocontainment Screening …, 2009)
In all, about 310,000 compounds went through this assay and about 1,200 (0.39%) were called active. How the calls were made is not given here. The list is a sample of the results. Entries with a potency or affinity are not part of this list.

target: Large T antigen (Simian virus 40) (UniProt P03070); assay: TAg ATPase/helicase activity blockers – biochemical (AID 1903); conditions: SV40 large T antigen ATPase/helicase inhibition assay; at 20 µM; stronger effect = higher value
Sequence (P03070 whole entry, looked up): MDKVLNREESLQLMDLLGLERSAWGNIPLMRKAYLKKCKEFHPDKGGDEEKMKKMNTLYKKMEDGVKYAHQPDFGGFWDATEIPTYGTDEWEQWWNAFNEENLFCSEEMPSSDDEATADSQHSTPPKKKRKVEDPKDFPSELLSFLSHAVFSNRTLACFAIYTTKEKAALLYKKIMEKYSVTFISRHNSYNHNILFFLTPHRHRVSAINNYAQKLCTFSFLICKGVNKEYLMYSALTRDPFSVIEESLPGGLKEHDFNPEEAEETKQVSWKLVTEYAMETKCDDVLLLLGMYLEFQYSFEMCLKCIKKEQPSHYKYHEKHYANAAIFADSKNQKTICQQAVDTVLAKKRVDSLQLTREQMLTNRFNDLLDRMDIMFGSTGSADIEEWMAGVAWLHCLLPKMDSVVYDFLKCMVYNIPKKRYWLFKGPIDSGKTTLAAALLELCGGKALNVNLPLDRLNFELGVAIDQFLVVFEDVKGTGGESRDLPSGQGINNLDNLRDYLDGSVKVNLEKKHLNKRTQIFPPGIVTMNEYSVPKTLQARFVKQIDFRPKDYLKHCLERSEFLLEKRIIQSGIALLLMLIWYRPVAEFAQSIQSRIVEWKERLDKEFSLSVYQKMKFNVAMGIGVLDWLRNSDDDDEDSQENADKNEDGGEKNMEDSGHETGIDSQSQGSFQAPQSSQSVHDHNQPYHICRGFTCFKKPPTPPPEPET

inhibition, inactive:
O=C1Nc2cc(Cl)ccc2Nc2cscc21 14.2%, CCOc1cc(C(C(=O)NCC2CCCO2)N(C(=O)Cn2nnc3ccccc32)c2ccccc2C)ccc1O (configuration not stated) 9.12%, O=C(Nc1ccccc1)/C(=C\c1ccncc1)NC(=O)c1ccccc1 5.96%, O=C(Nc1ccccc1)/C(=C\c1cccs1)NC(=O)c1ccccc1 10.4%, Cc1ccc(NC(=O)/C(=C/c2ccncc2)NC(=O)c2ccccc2)cc1 13.5%, CC(=O)Nc1ccc(NC(=O)/C(=C/c2ccco2)NC(=O)c2ccccc2)cc1 14.8%, O=C(Nc1ccc(C(=O)O)cc1)/C(=C\c1ccco1)NC(=O)c1ccccc1 7.81%, Cc1ccc(NC(=O)/C(=C\c2cccs2)NC(=O)c2ccccc2)cc1 3%, COc1cc(CN2CCCC(C(=O)Nc3ccccc3Oc3cccnc3)C2)ccc1F (configuration not stated) 7.89%, CCOC(=O)c1[nH]c2c(c1-c1ccccc1)C(=O)CC(c1ccc(OCC)cc1)C2 (configuration not stated) -10.4%, C=CCOc1ccc(CNCc2cccnc2)cc1 2.27%, Cn1c(N2CCN(C(c3ccccc3)c3ccccc3)CC2)nc2ccccc21 0.51%, Cc1cc2nc3c(c(C(F)(F)F)n2n1)CCCC3 3.17%, COc1ccc(/C=C2\CCc3c2nc2ccccc2c3C(=O)O)cc1OC 6.95%, COc1cc(/C=C2\CCCc3c2nc2ccccc2c3C(=O)O)cc(OC)c1O 30.3%, COc1cccc(N2CC(NS(=O)(=O)c3ccc4ccccc4c3)CC2=O)c1 (configuration not stated) 11%, Cc1ccc(O)c(Sc2cc(C)ccc2O)c1 5.68%, Nc1ccccc1SSc1ccccc1N 22.8%, O=S(=O)(c1ccc(-c2cnc(C3CC3)o2)cc1)N1CCN(c2ccccc2)CC1 7.98%, O/N=C1\CCCc2ccc(Cl)cc21 3.89%, Cc1cc(C)n(CCc2nc(-c3cccs3)cs2)n1 0.46%, Cc1cc(C)n(CCc2nc(-c3ccc(C)o3)cs2)n1 28.1%, CC(O)c1nc2cc([N+](=O)[O-])ccc2n1Cc1ccccc1 (configuration not stated) 7.32%, O=C(/C=C/c1cccc(Cl)c1)NCc1cccs1 -0.755%, COc1ccc(NC(=O)COc2ccc(C)c(C)c2)cc1S(=O)(=O)N1CCCCC1 5.04%, Cc1cccc(OCCn2ccnc2)c1C 12.1%, CC(C)Cn1c(=O)c(C(=O)NCc2ccc3c(c2)OCO3)c(O)c2ccccc21 -14.6%, CCOC(=O)C1(C)C=C(Nc2ccc(C)cc2)C(=O)N1c1ccc(C)cc1 (configuration not stated) 12.1%, CCOC(=O)C1(C)C=C(Nc2ccc(NC(C)=O)cc2)C(=O)N1c1ccc(NC(C)=O)cc1 (configuration not stated) 6.98%, COc1ccc(C)c2sc(=NC(=O)c3cccc(N4C(=O)CCC4=O)c3)n(C)c12 14.4%, COC(=O)c1c(C(=O)OC)c2ccccn2c1C(=O)c1ccccc1 10.4%, Cc1ccc(-c2nc(C=Nc3ccc(O)cc3)c(O)o2)cc1 23.6%, Cc1ccc(N=C(N)N=C(N)N)cc1 6.91%, O=C1CC(NS(=O)(=O)c2cc(F)ccc2F)CN1c1cccc(F)c1 (configuration not stated) 4.86%, CCc1ccc[n+](-c2nc3ccccc3nc2C(=C=[N-])C#N)c1 11.3%, CN1CCN(C(=O)c2cccn(Cc3ccc(C(F)(F)F)cc3)c2=O)CC1 2.45%, COc1ccc(C2CC(=O)N3CN(Cc4ccco4)CSC3=C2C#N)cc1 (configuration not stated) 36.8%, CCOC(=O)c1ccc(N2CSC3=C(C#N)C(c4ccc(OC)cc4OC)CC(=O)N3C2)cc1 (configuration not stated) 31%, COc1ccc(OC)c(C2CC(=O)N3CN(c4cccc(Cl)c4)CSC3=C2C#N)c1 (configuration not stated) 21.8%, COc1ccc(C2CC(=O)N3CN(c4ccc(C)c(Cl)c4)CSC3=C2C#N)cc1 (configuration not stated) 34.4%, N#CC1=C2SCN(c3ccccc3)CN2C(=O)CC1c1cccs1 (configuration not stated) 25.3%, CCOC(=O)c1ccc(N2CSC3=C(C#N)C(c4cccs4)CC(=O)N3C2)cc1 (configuration not stated) 28.9%, COc1cccc(C2CC(=O)N3CN(c4cccc(Cl)c4C)CSC3=C2C#N)c1OC (configuration not stated) 25.5%, COc1ccc(OC)c(C2CC(=O)N3CN(c4ccccc4)CSC3=C2C#N)c1 (configuration not stated) 35.4%, COc1ccc(-c2nn(-c3ccccc3)cc2/C=C/C(=O)O)cc1[N+](=O)[O-] 18.4%, C#CCOCCOCCOCCNc1nc(N2CCN(C(=O)[C@H]([C@@H](C)CC)n3cc([C@@H](N)CC(C)C)nn3)CC2)nc(N2CCN(C(=O)[C@H]([C@@H](C)CC)n3cc([C@@H](N)CC(C)C)nn3)CC2)n1 3.81%, CC(C)c1ccc(NC(=O)CSc2ncccc2C(=O)Oc2cccc([N+](=O)[O-])c2)cc1 16.9%, CCc1cc2c3c([nH]c2cc1S(=O)(=O)N1CCC2(CC1)OCCO2)CCCC3=O -0.36%, CCN(C(=O)Cn1cnc2c(nc3n2CCCCC3)c1=O)c1cccc(Cl)c1 18.9%, C#CCn1c(=NC(=O)c2cc(-c3cccs3)nc3ccccc23)sc2cc(S(N)(=O)=O)ccc21 8.04%, O=C(O)C1CCCCC1C(=O)Nc1ccc(OCc2ccccc2)cc1 (configuration not stated) 9.44%, COc1cc(/C=C/c2nc3ccccc3c(=O)[nH]2)cc(Br)c1O -2.29%, CCOC(=O)c1[nH]c2ccccc2c1NC(=O)CC(C)(C)C -0.46%, O=C(O)CCC(=O)Nc1ccc(Cc2ccc(NC(=O)CCC(=O)O)cc2)cc1 5.94%, O=C(O)CCC(=O)Nc1ccc(F)cc1 12.5%, CC1CCCC(NC(=O)C2CCN(S(=O)(=O)c3cnc[nH]3)CC2)C1C (configuration not stated) 10.4%, COc1ccccc1N1CCN(S(=O)(=O)c2cc(C(F)(F)F)cc(C(F)(F)F)c2)CC1 4.92%, CCOC(=O)C1(C)NC(c2ccc(O)cc2)C2C(=O)N(c3ccccc3)C(=O)C21 (configuration not stated) 2.88%, O=C(NCCO)Nc1ccc2nc(-c3ccco3)c(-c3ccco3)nc2c1 52.6%, O=C(Nc1ccc2nc(-c3cccs3)c(-c3cccs3)nc2c1)NC1CC1 -4.56%, O=[N+]([O-])c1ccc(/C=N/N2CCN(Cc3ccccc3)CC2)cc1 8.88%, CN(C)c1ccc(/C=N/N2C(=O)c3ccccc3C2=O)cc1 21.5%, O=C1NN(c2ccc(F)cc2)C(=O)/C1=C\c1cnn(-c2ccccc2)c1 2.23%, CCN(CC)c1ccc(C(=O)N/N=C/c2ccc(OC)cc2OC)cc1 0.86%, CCOC(=O)/C=C/c1cnn(-c2ccccc2)c1 -1.48%, Cc1ccccc1N1C(=O)c2cccc3cccc(c23)C1=O 4.81%, CCN(CC)c1ccc(C=O)c(OC)c1 11.8%, COCCNC(=O)CN1CCC(NC(=O)Nc2ccc(C(F)(F)F)cc2)CC1 27.4%, Cc1cc(C)nc(NNC2=CC(=[N+]3CCCCC3)CC(C)(C)C2)n1 3.95%, CNC(=O)COC(=O)CNC(=O)c1cc(Cl)cc([N+](=O)[O-])c1 6.1%, C=CCn1c(SCc2cccc(OC)c2)nnc1-c1ccncc1 5.97%, CCc1ccc(C2CC(c3ccc(Cl)cc3)=NNC2=O)cc1 (configuration not stated) -1.48%, COc1ccccc1N1CCN(c2nccc(C)n2)CC1 11.9%, O=C1CCCN1c1nccs1 4.21%, O=c1c2ccccc2c(C=Nc2ccccc2O)c(O)n1-c1nccs1 15.8%, Cc1ccnc(N2C3CCC2CC(O)(c2ccccc2)C3)n1 (configuration not stated) 2.55%, O=C(NCCc1c[nH]c2ccccc12)C1CCN(S(=O)(=O)c2ccccc2F)CC1 10.5%, COc1ccc(S(=O)(=O)Cc2ccc(C(=O)NCc3ccccc3)o2)cc1 7.39%, Cc1c([N+](=O)[O-])cc(S(=O)(=O)Nc2ccncc2)cc1[N+](=O)[O-] 1.66%, COc1ccc(/C=C/CN2CCN(Cc3ccc(F)cc3)C(CCO)C2)cc1 (configuration not stated) 10.1%, O=C1NC(=S)N/C1=C/C=C/c1ccccc1 -22.6%, O=C1S/C(=C\C=C\c2ccco2)C(=O)N1c1ccccc1 20.3%, O=C1NC(=O)N(c2ccccc2)C1=O 28.5%, CCOC(=O)C1=C(C)N(c2ccc(C)c(C)c2)C(=O)/C1=C\c1ccco1 7.58%, O=C1N/C(=C/c2ccc(N3CCCC3)cc2)C(=O)N1c1ccccc1 1.12%, COC(=O)C1=C(C)N(c2ccc(C)c(C)c2)/C(=C/c2ccco2)C1=O 13.5%, Nc1ccc2c3c(cccc13)C(=O)N(c1ccccc1)C2=O 6.29%, O=C1/C(=C\c2ccco2)SC(=S)N1c1ccccc1 21.4%, O=C(OCc1ccccc1)N1CCOCCN(C(=O)OCc2ccccc2)CCOCC1 0.08%, c1ccc(N2CCN(c3nc(-c4cccs4)nc4ccccc34)CC2)cc1 17.6%, COC(=O)c1cccc(C(=O)N2CCCC(C(=O)c3ccccc3OC)C2)c1 (configuration not stated) 2.9%, Cc1ccccc1CCNC(=O)Cn1ccc2cc(S(=O)(=O)N3CCCC3)ccc21 11.1%
